BioA inh = BioA (M. tuberculosis) enzyme inhibition; AID 602481; purified M. tuberculosis BioA enzyme, plate reader; 0.096% of 360,000 active; inhibition, % at 9.99 µM; in the data active = inhibition above about 40%
Yp Topo-I inh = blocks Yersinia pestis topoisomerase I activity. AID 504884. 0.064% of 360,000 active. Y. pestis Topo-I cleavage product accumulation, plate reader. activity, % at 10 µM; in the data active = activity above about 50%, passing the limit was not always enough
Sa ugtP lethal = growth inhibition of S. aureus ugtP deletion strain; growth inhibition, % (no concentration beside the values); 0.54% of 330,000 active; S. aureus RN4220 ugtP deletion, OD600 growth, 16 h; in the data active = growth inhibition above about 68%
RN4220 kill = kills Staphylococcus aureus RN4220; AID 1259311; S. aureus RN4220 growth, OD600, 16 h; inhibition, % (no concentration beside the values); 0.33% of 330,000 active; in the data active = inhibition above about 85%
TcdB GH inh = inhibitors of Clostridioides difficile toxin B glycohydrolase | P18177 | TcdB glycohydrolase enzymatic assay, plate reader | inhibition, % at 9.99 µM | 0.24% of 350,000 active; in the data active = inhibition above about 10%
Mtb hypoxia rep = reduces hypoxia-regulated biosensor signal in M. tuberculosis; 0.1% of 300,000 active; AID 1159583; fluorescence inhibition, % (no concentration beside the values); M. tuberculosis hypoxia-regulated fluorescent reporter, fluorescence; in the data active = fluorescence inhibition mostly above about 23%, no sharp cut-off; inactive = mostly below about 17%
A number is an active result; n = inactive; x = no result shown. A selection: hits, their analogues and other compounds. The true share with any hit is near 0.75%.

SMILES	BioA inh	Yp Topo-I inh	Sa ugtP lethal	RN4220 kill	TcdB GH inh	Mtb hypoxia rep
CCNC(=S)NN=Cc1ccccc1[N+](=O)[O-]	x	x	n	n	x	n
COC(=O)C[C@H]1CC[C@@H]2[C@@H](COc3ccc(NC(=O)c4ccc(OC)cc4)cc3C(=O)N2C)O1	n	x	x	x	12	x
CC(C)(C)c1cc(Cl)c(O)c(NC(=S)NC(=O)c2cccnc2)c1	x	n	n	n	10	n
Cc1cccn2c(=S)[nH]nc12	n	n	n	n	16	n
O=[N+]([O-])c1ccc(O)c(/C=N/Nc2ccccc2Cl)c1	n	n	x	x	n	x
CCc1ccc(Nc2n[n+](-c3ccccc3)c(-c3ccc(OC)c(Br)c3)s2)cc1	n	n	n	n	11	n
CC(=NNc1nncc2ccccc12)c1ccc(O)cc1	x	x	n	n	x	n
O=S(=O)(c1ccccc1)N1CCN(c2ncnc3scc(-c4ccccc4)c23)CC1	n	n	98	96	n	n
Cc1ccc(C=NNC(=O)c2c(C)nc3ccc(Br)cn23)cc1	x	x	n	n	x	n
CCOC(=O)C(O)(c1ccc(NC(=S)NC(=O)c2ccc(Cl)cc2Cl)c(C)c1)C(F)(F)F (centres undefined)	n	n	n	n	n	n
O=C(Nc1ccc(N2CCOCC2)c(Cl)c1)c1ccc([N+](=O)[O-])o1	x	n	96	n	n	n
Cc1ccccc1C(C(=O)NC1CCCCC1)N(C(=O)c1ccccn1)c1cccnc1 (centres undefined)	n	n	n	n	14	n
CCCS(=O)(=O)N1CCN(Cc2ccc3c(c2)c2ccccc2n3CC)CC1	n	n	n	n	x	41
O=C(Nc1ccc(F)cc1)Nc1cc(OCC(F)(F)F)cc(OCC(F)(F)F)c1	x	n	100	92	x	n
CCN(CC)c1ccc(C(=C2C=CC(=[N+](CC)CC)C=C2)c2ccc(N(CC)CC)cc2)cc1	n	n	n	n	n	100.2
C(=Nc1ncnc2sccc12)NOCc1ccccc1	x	x	n	n	x	x
Cn1c(=O)c2c(nc(NN=Cc3ccncc3)n2Cc2ccccc2)n(C)c1=O	x	x	n	n	x	n
COc1cc(SSc2cc(OC)cc([N+](=O)[O-])c2N)c(N)c([N+](=O)[O-])c1	n	n	87	n	n	n
CC1CCCCC1=NNc1ccc(S(N)(=O)=O)cc1[N+](=O)[O-] (centres undefined)	x	x	n	n	x	n
O=C(CNC(=O)c1ccccc1Br)N/N=C/c1ccc(O)cc1	x	n	x	x	13	x
Cc1ccc(CNCCCn2cnc(C(=O)Nc3ccc(C)c(C)c3)n2)o1	n	n	x	x	13.8	x
c1ccc(C2=Nn3c(Cn4nnc5ccccc54)nnc3SC2)cc1	n	n	n	n	n	n
CC(C)(C)OC(=O)CC1CC=CCC(CC(=O)N(CCO)Cc2ccccc2)C(=O)NC(c2ccccc2)COC1=O (centres undefined)	x	x	n	n	x	n
Cc1c(OCC(=O)C(C)(C)C)ccc2c(-c3ccccc3)cc(=O)oc12	n	50.7	n	n	n	n
Cc1ccc(-c2nnc(SCC(=O)N3CCCC3)o2)cc1	x	n	n	n	x	n
SMILES	BioA inh	Yp Topo-I inh	Sa ugtP lethal	RN4220 kill	TcdB GH inh	Mtb hypoxia rep
COc1ccc(C=NN2CCN(c3ccncc3S(=O)(=O)N3CCCCC3)CC2)cc1	x	x	n	n	x	x
CN(C)c1nc(NCc2ccccc2)nc(NN=Cc2ccc(Cl)cc2Cl)n1	x	x	n	n	x	n
CCCCCCCCOc1ccc(C2CC(=O)NC2=O)cc1 (centres undefined)	n	n	92.7	n	n	n
COc1ccc(CCN(C(=S)Nc2ccccc2)C2CC(=O)N(c3ccccc3)C2=O)cc1 (centres undefined)	n	n	n	n	x	x
CC(C)c1ccc(OCC(=O)Nc2cccc3c2CCCC3)cc1	n	n	96	n	x	n
CCCNC(=O)CC(C)=NNC(=O)COc1ccc(C)cc1Br	x	x	n	n	x	n
O=C(C[C@@H]1CC[C@H]2[C@@H](COC[C@H](O)CN2Cc2ccccc2)O1)NCCc1ccccc1	n	x	x	x	n	x
Cc1ccc(NC(=O)c2cc(S(=O)(=O)N3CCCCC3)ccc2N2CCOCC2)cc1S(=O)(=O)N(C)C	n	n	n	n	n	26
CCCCCn1c2c(c(=N)c3ccccc31)CCC2	n	n	n	n	n	n
N#Cc1ccc(/C=C/C(=O)c2ccccc2)cc1	x	n	n	n	n	36
CCOc1ccc(N/C(SCc2cccc([N+](=O)[O-])c2)=C(/C#N)C(N)=O)cc1	x	n	n	n	n	n
COc1cccc(-n2c(SCC(=O)N3CCOCC3)nnc2-c2c[nH]c3ccccc23)c1	n	n	n	n	11	n
O=C(NCCc1ccccc1)c1cc(-c2ccccc2)c(N2CCOCC2)s1	n	n	n	n	n	x
O=[N+]([O-])c1cc([N+](=O)[O-])c2oc(-c3ccccc3)c(Br)c2c1O	n	n	93	92	x	n
COc1ccc(-n2nc(C(=O)NCC(=O)NC3CCCC(C)C3C)c3ccccc3c2=O)cc1 (centres undefined)	n	n	n	n	n	n
O=C(NCc1ccccc1Cl)[C@H]1CCCN1C(=O)[C@H]1CCCN1	x	x	x	x	n	x
Nn1c(SCc2ccccc2F)nnc1-c1ccccn1	n	n	n	n	14	n
CC(=O)c1ccc(Oc2ccc(C(=O)c3ccc(C)c(C)c3)cc2[N+](=O)[O-])cc1	n	n	n	n	n	x
COC(=O)C1=C(c2ccc(F)cc2F)CC2CCC1N2C (centres undefined)	x	x	n	n	x	n
Cc1ccc([N+](=O)[O-])cc1-c1ccc(C=Nn2nnnc2N)o1	x	x	n	n	x	n
C=C(C)C1CC=C(CN2CCN(Cc3ccccc3)CC2)CC1 (centres undefined)	n	n	n	n	n	n
CC1OCC(C[N+](C)(C)C)O1 (centres undefined)	x	x	n	n	x	n
O=C(CC(Sc1ccc(Br)cc1)C(=O)O)c1ccc(F)cc1 (centres undefined)	n	n	92	n	n	n
Cc1cc(C)cc(Nc2nc3ccccc3c(=O)[nH]2)c1	x	n	n	n	n	n
O=C(C[C@@H]1C[C@@H]2c3cc(NC(=O)Nc4ccccc4)ccc3O[C@@H]2[C@H](CO)O1)NCc1ccccc1	n	x	x	x	n	x
COc1ccc(-n2nc(C(=O)NCC(=O)NC3CCCC(C)C3C)c3ccccc3c2=O)c(OC)c1 (centres undefined)	n	n	n	n	n	35
CC(=O)c1cccc(-c2ccnc3c2CC(C(=O)NCc2ccccc2)O3)c1 (centres undefined)	n	n	x	x	10	x
O=C(Nc1cccnc1Cl)c1ccc(Cl)cc1	n	n	n	n	n	n

Assay outcomes as filed in PubChem BioAssay.
